The panel holds about 83,000 compounds, 20% with a hit somewhere; the sample as a whole holds those more often.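 Plates (96-well) were seeded with cells, treated with compound at one concentration, and incubated for 48 hours before percent growth was determined.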 Calls of active or inactive are those of the source. Rule for the calls: active = growth percent below 10; inactive = the rest.
system: OVCAR-3 ovarian; assay: NCI-60 one-dose screen, 48 h (100 = growth as untreated, 0 = no growth, -100 = all killed); details: 10 µM

| Compound | growth |
| --- | --- |
| CC(=O)OC/C=C(/C)C[P+](c1ccccc1)(c1ccccc1)c1ccccc1 | 62.9% (inactive) |
| CCOC(=O)c1cc(C(=O)c2cc(OC)cc(OC)c2)n2ncc3ccccc3c12 | -13.5% (active) |
| C=CCN(CC=C)C(=O)[C@H](CC)[C@@H]1CC[C@@H](C)[C@@H]([C@H](C)[C@@H](O)[C@@H](C)C(=O)[C@H](CC)C2O[C@]3(C=CC(=O)[C@]4(CC[C@@](C)([C@H]5CC[C@](O)(CC)[C@H](C)O5)O4)O3)[C@H](C)C[C@@H]2C)O1 (some centres not stated) | 29.8% (inactive) |
| Cc1c2c(nn1C(=O)c1nn(-c3ccc(Cl)cc3)cc1O)-c1ccccc1CC2 | -3.9% (active) |
| O=C(CCn1cnc2c(cc(-c3ccccc3)n2-c2ccccc2)c1=O)Nc1ccc(F)cc1 | 76.7% (inactive) |
| COc1ccc(-c2onc(N)c2-c2cc(OC)c3c(c2)OCO3)cc1 | -1.21% (active) |
| CCCN(CCC)C(=O)[C@H](CC)[C@@H]1CC[C@@H](C)[C@@H]([C@H](C)[C@@H](O)[C@@H](C)C(=O)[C@H](CC)C2O[C@]3(C=C[C@@H](O)[C@]4(CC[C@@](C)([C@H]5CC[C@](O)(CC)[C@H](C)O5)O4)O3)[C@H](C)C[C@@H]2C)O1 (some centres not stated) | 2.11% (active) |
| CCOC(=O)c1cc(C(=O)c2cc(OC)c(OC)c(OC)c2)n2c1ccc1c3cccnc3ccc12 | 61.5% (inactive) |
| COc1cc(NC(=O)Nc2cnc(Nc3ccc(N4CCOCC4)cc3)nc2Oc2cccc(OC)c2)cc(OC)c1 | 41.7% (inactive) |
| Fc1ccc2[nH]cc(-c3nc(-c4ccsc4)cs3)c2c1 | 99.8% (inactive) |
| IC(I)I | 106% (inactive) |
| Cc1ccc(-n2c(C)nn3c(=O)c4c5c(sc4nc23)CN(C)CC5)cc1 | 96.7% (inactive) |
| CN(C)c1ccc(/C=N/NC(=O)c2ccccc2Nc2cccc(C(F)(F)F)c2)cc1 | 87.7% (inactive) |
| N#CC1=C(N)Oc2cc(N)ccc2C1c1cccnc1 (configuration not stated) | 96.6% (inactive) |
| O=C(CCCCNC(=O)c1nc(-c2ccccc2)n(-c2ccccc2)n1)NO | 70.1% (inactive) |
| COc1ccc(-c2cc(-c3ccc(OC)c(OC)c3)nc(SCCCC(=O)NO)n2)cc1 | -24% (active) |

| Compound | growth |
| --- | --- |
| COc1cc(C2CC(c3ccccc3)=NN2C(C)=O)cc(OC)c1OC (configuration not stated) | -10.7% (active) |
| O=C(/C=C/C=C/c1c(C2CC2)nc2ccccc2c1-c1ccc(F)cc1)c1cccs1 | -2.17% (active) |
| CC(C)N(CCOc1ccc(-c2nc3sccn3c2-c2ccnc(S(C)(=O)=O)n2)cc1)C(C)C | 72.8% (inactive) |
| O=C(Nc1nc(-c2ccccc2)nc2c1sc(=S)n2-c1ccccc1)C(F)(F)F | 105% (inactive) |
| O=C(CSc1nnc(-c2ccc(Cl)cc2)o1)Nc1ccc(C(=O)/C=C/c2ccc(Cl)cc2)cc1 | 103% (inactive) |
| C=CCn1c(SCC(=O)Nc2ccc(C(=O)/C=C/c3ccc(OC)cc3)cc2)nnc1-c1ccc(OC)c(OC)c1 | 89.6% (inactive) |
| CN1CCN(CC(=O)Nc2cccc(-n3cc(-c4ccncc4)c(-c4ccc(Cl)c(O)c4)n3)c2)CC1 | 12.8% (inactive) |
| CCc1ccc(C2=NN(c3ccc(S(C)(=O)=O)cc3)C(=O)CC2)cc1 | -13.6% (active) |
| Cc1nn(-c2ccc(-c3ccc(OC(F)(F)F)cc3)cc2)c2nc(Cc3ccccc3)nc(N)c12 | 46.5% (inactive) |
| Cn1c2ccccc2c2c3[nH][nH]c(=O)c3c3c4ccccc4[nH]c3c21 | 2.46% (active) |
| CC[C@H]1OC(=O)[C@H](C)[C@@H](O[C@H]2C[C@@](C)(OC)[C@@H](O)[C@H](C)O2)[C@H](C)[C@@H](O[C@@H]2O[C@H](C)C[C@H](N(C)C)[C@H]2O)[C@](C)(OC)C/C(C)=C2/O[C@@]1(C)C=C2C | 75.3% (inactive) |
| C=C(C)[C@@H]1CC[C@]2(COCCC#N)CC[C@]3(C)[C@H](CC[C@@H]4[C@@]5(C)Cc6c([nH]c7ccccc67)C(C)(C)[C@@H]5CC[C@]43C)[C@@H]12 | 93.9% (inactive) |
| CC(=O)[C@H]1CC[C@]2(C)[C@@H]1CC[C@@H]1[C@@]3(C)CC(CCC#N)(CCC#N)C(=O)C(C)(C)[C@@H]3CC[C@]12C | 107% (inactive) |
| O=C1c2ccccc2C(=O)c2c1ccc(C(Br)Br)c2Cl | -13.8% (active) |
| Clc1ccc(/C=C2\CCCC3C2=Nc2ccccc2NC3c2ccc(Cl)cc2)cc1 (configuration not stated) | 67% (inactive) |
| Cc1ccc(/C=C/C(=O)C(=O)/C=C/c2ccc(C)cc2)cc1 | 112% (inactive) |

Source: PubChem BioAssay (NCI)
